Laboratory results from PubChem BioAssay (NCI).
Where “and” joins values, the source holds several entries; their conditions need not be identical. Identical values can stand only once. This is part of a sample that, as a whole, favours compounds with a hit. Of some 79,000 tested, about 15% had one in any assay. A structure can be active in one record and inactive in another. Calls of active or inactive are those of the source. Rule as the data show it: active = growth inhibition above about 70%; inactive = the rest.

Tests used:
[1] = NCI Yeast Anticancer Drug Screen. Data for the rad50 strain (AID 155);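 also: 0% = growth of vehicle-only cultures of the same strain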; conditions: S. cerevisiae rad50 strain growth inhibition; at 50.0 µM; stronger effect = higher value
Summary of the method: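 Yeast carrying a defined DNA repair defect were exposed to test compounds, and growth was compared with vehicle-treated controls to give percent inhibition.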

[2] = NCI Yeast Anticancer Drug Screen. Data for the mec2-1 strain (AID 157); conditions: S. cerevisiae mec2-1 strain, at 50.0 µM, stronger effect = higher value
Summary of the method: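 Each compound was tested on mec2-1 yeast, a strain altered in DNA damage repair or cell cycle control. Growth inhibition is reported relative to vehicle.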

[3] = NCI Yeast Anticancer Drug Screen. Data for the sgs1 mgt1 strain (AID 161);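 also: 0% = growth of cultures given vehicle only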; conditions: S. cerevisiae sgs1 mgt1 strain, at 50.0 µM, stronger effect = higher value
Summary of the method: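 Mutant yeast exposed to compound; growth scored against vehicle-only wells.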

[4] = NCI Yeast Anticancer Drug Screen. Data for the cln2 rad14 strain (AID 165);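 also: 0% = growth equal to vehicle treated cultures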; conditions: S. cerevisiae cln2 rad14 strain, at 50.0 µM, stronger effect = higher value
Summary of the method: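 Test compounds were added to cln2 rad14 yeast cultures; inhibition of growth was then determined by comparison with vehicle treatment.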

[5] = NCI Yeast Anticancer Drug Screen. Data for the bub3 strain (AID 167); conditions: S. cerevisiae bub3 mutant strain, at 50.0 µM, stronger effect = higher value
Summary of the method: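 Compounds were applied to a genetically altered yeast strain carrying a cell-cycle control defect. Growth inhibition was scored against vehicle-treated controls.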

[6] = NCI Yeast Anticancer Drug Screen. Data for the mlh1 rad18 strain (AID 175); conditions: S. cerevisiae mlh1 rad18 strain growth inhibition; at 50.0 µM; stronger effect = higher value
Summary of the method: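 Inhibition values reflect reduced growth of mutant yeast versus vehicle-treated controls following compound exposure; the mutations affect DNA damage repair.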

Structure (SMILES)	growth inhibition [1]	growth inhibition [2]	growth inhibition [3]	growth inhibition [4]	growth inhibition [5]	growth inhibition [6]
c1ccc(C(c2ccccc2)N2CCCC2)cc1	-4.05% (inactive) and 7.15% (inactive)	-14.7% (inactive) and 10.8% (inactive)	-5.7% (inactive) and 4.6% (inactive)	41.1% (inactive) and -0.2% (inactive)	2.25% (inactive) and 3.7% (inactive)	25.9% (inactive) and -7% (inactive)
Oc1ccc(-c2ccc(O)cc2)cc1	36.2% (inactive) and -18.6% (inactive)	2.45% (inactive) and -3.75% (inactive)	7.4% (inactive) and -17.4% (inactive)	19.9% (inactive) and -27.9% (inactive)	11.9% (inactive) and 12.9% (inactive)	13.8% (inactive) and 19.3% (inactive)
CC(CC(N)C(=O)O)C(=O)O (configuration not stated)	-0.4% (inactive) and -5.1% (inactive)	-4.75% (inactive) and -22.6% (inactive)	-1.95% (inactive) and -49.1% (inactive)	0.25% (inactive) and -68.8% (inactive)	0.9% (inactive) and -26.1% (inactive)	-1.85% (inactive) and -17.2% (inactive)
C=C1C[C@]23C[C@@]1(O)CC[C@H]2[C@@]12C=C[C@H](O)[C@@](C)(C(=O)O1)[C@H]2[C@@H]3C(=O)O	-20.4% (inactive) and -0.7% (inactive)	-39.5% (inactive) and -16.6% (inactive)	-31.1% (inactive) and -1.3% (inactive)	0.4% (inactive) and 0.9% (inactive)	-51.8% (inactive) and -18.1% (inactive)	-52.4% (inactive) and -3% (inactive)
COc1c2c(cc(O)c1C(C)=O)OC(C)(C)C=C2	-4.8% (inactive) and 16.6% (inactive)	-37.5% (inactive) and -36.5% (inactive)	-11.6% (inactive) and 16% (inactive)	-14.9% (inactive) and 11.6% (inactive)	-12.1% (inactive) and 18.1% (inactive)	-15% (inactive) and 5.85% (inactive)
O=C1c2ccccc2C(=O)c2c(O)ccc(O)c21	51.5% (inactive) and 39.8% (inactive)	37.2% (inactive) and 11.2% (inactive)	54.1% (inactive) and 21.6% (inactive)	24.4% (inactive) and 33.8% (inactive)	52% (inactive) and 28.9% (inactive)	50.5% (inactive) and 13.8% (inactive)
CC(O)(c1cccc(Cl)c1)C(c1ccccc1)c1ccccn1 (configuration not stated)	82.6% (active) and 97.7% (active)	79.2% (active) and 97.9% (active)	95% (active) and 97.8% (active)	19.8% (inactive) and 92.2% (active)	46.8% (inactive) and 97.4% (active)	79.7% (active) and 97% (active)
CCOC(=O)C(N)Cc1ccc(O)cc1 (configuration not stated)	16% (inactive) and 0.4% (inactive)	8.05% (inactive) and 6.55% (inactive)	-0.85% (inactive) and -11.8% (inactive)	6.25% (inactive) and -19.6% (inactive)	10.7% (inactive) and 1.75% (inactive)	23.4% (inactive) and -1.7% (inactive)
CC(=O)Nc1cccc2c1C(=O)OC2=O	8.65% (inactive) and 1.9% (inactive)	-3.9% (inactive) and -0.15% (inactive)	5.05% (inactive) and -16.7% (inactive)	-6.3% (inactive) and -20.6% (inactive)	-1.9% (inactive) and -0.8% (inactive)	-8.1% (inactive) and -4.7% (inactive)
Cc1[nH]n(-c2ccc(S(=O)(=O)O)cc2)c(=O)c1N=Nc1ccccc1	-0.4% (inactive) and -2.2% (inactive)	6.55% (inactive) and -21.9% (inactive)	-10% (inactive) and 2.1% (inactive)	0.95% (inactive) and 8.8% (inactive)	10.8% (inactive) and 4.1% (inactive)	-0.6% (inactive) and 15.1% (inactive)
CC(OC(=O)c1ccccc1)C(OC(=O)c1ccccc1)C(OC(=O)c1ccccc1)c1cnn(-c2ccccc2)n1 (configuration not stated)	14.8% (inactive) and 35.7% (inactive)	-2.35% (inactive) and -1.9% (inactive)	24.8% (inactive) and 3.35% (inactive)	19.1% (inactive) and -9.45% (inactive)	10.1% (inactive) and 16.1% (inactive)	6.7% (inactive) and 32% (inactive)
O=C1/C(=C/c2ccc(F)cc2)CCC/C1=C\c1ccc(F)cc1	26.6% (inactive) and -14.2% (inactive)	-25.7% (inactive) and -10.3% (inactive)	34.2% (inactive) and 1.45% (inactive)	27.7% (inactive) and -21.4% (inactive)	15.4% (inactive) and -5.45% (inactive)	18.9% (inactive) and -6.1% (inactive)
CCC(N)C(=O)O (configuration not stated)	-0.4% (inactive) and 5.25% (inactive)	-31.6% (inactive) and 6.85% (inactive)	1.75% (inactive) and -11.3% (inactive)	8.55% (inactive) and 9.4% (inactive)	-9.75% (inactive) and -14.9% (inactive)	-10.8% (inactive) and -0.8% (inactive)
CC(C)CC(NC(=O)COc1ccccc1Cl)C(=O)O (configuration not stated)	-9.6% (inactive) and 5.05% (inactive)	15.5% (inactive) and 14.3% (inactive)	3.4% (inactive) and 6.9% (inactive)	-11.8% (inactive) and -9.2% (inactive)	1.25% (inactive) and 7.15% (inactive)	-8.75% (inactive) and -13.3% (inactive)
CC(C)(CO)C(O)C(=O)NCCS(=O)(=O)O (configuration not stated)	-6.8% (inactive) and -16.3% (inactive)	-4.35% (inactive) and -1.8% (inactive)	15.2% (inactive) and 3.4% (inactive)	-14% (inactive) and -11.9% (inactive)	9.05% (inactive) and 21.9% (inactive)	-3.1% (inactive) and -27.3% (inactive)
C=Cc1c(C)c2cc3[nH]c(cc4nc(cc5nc(cc1[nH]2)C(C)=C5CCC(=O)O)C(CCC(=O)O)=C4C)c(C)c3C=C	6.5% (inactive) and 13% (inactive)	1.5% (inactive) and -13.3% (inactive)	9.05% (inactive) and 12.7% (inactive)	10.2% (inactive) and 10.5% (inactive)	0.65% (inactive) and -0.1% (inactive)	32.6% (inactive) and 27.1% (inactive)
OCC(O)C(O)C(O)C(O)[C@@H](O)c1nc2ccccc2[nH]1 (some centres not stated)	-5.1% (inactive) and -12.2% (inactive)	3% (inactive) and -0.15% (inactive)	-2.75% (inactive) and -4.4% (inactive)	-34.5% (inactive) and -16.2% (inactive)	2.8% (inactive) and 21.2% (inactive)	-3.8% (inactive) and 12.2% (inactive)
O=C1CCCCC1C(O)c1ccc([N+](=O)[O-])cc1 (configuration not stated)	0.05% (inactive) and -2.7% (inactive)	16.1% (inactive) and -5.9% (inactive)	10.7% (inactive) and -2.35% (inactive)	-2.35% (inactive) and -15.2% (inactive)	5.3% (inactive) and -5.1% (inactive)	16.1% (inactive) and -6.85% (inactive)
C1CN(CCN2CCOCC2)CCO1	0.9% (inactive) and 7.9% (inactive)	18.1% (inactive) and 13% (inactive)	9.35% (inactive) and 13.6% (inactive)	-26.6% (inactive) and -40.6% (inactive)	10.6% (inactive) and 28.9% (inactive)	7.7% (inactive) and 14% (inactive)
O=C(O)CCC(C(=O)O)N1C(=O)c2ccccc2C1=O (configuration not stated)	9.3% (inactive) and -0.9% (inactive)	-0.3% (inactive) and -41.5% (inactive)	0.3% (inactive) and -24.4% (inactive)	-30.1% (inactive) and -10.7% (inactive)	3.75% (inactive) and -48.2% (inactive)	8.6% (inactive) and -0.75% (inactive)
CC(=O)Nc1ccc(S(=O)c2ccc(NC(C)=O)cc2)cc1	-25.6% (inactive) and 12% (inactive)	-21.3% (inactive) and 9.5% (inactive)	-45.5% (inactive) and 12.1% (inactive)	7.1% (inactive) and -22.4% (inactive)	-15.6% (inactive) and 10.3% (inactive)	-34.8% (inactive) and 24.6% (inactive)
CC(=O)Nc1cccc(N)c1	8.05% (inactive) and 12.3% (inactive)	-12% (inactive) and 6.65% (inactive)	0.35% (inactive) and -3.95% (inactive)	5.4% (inactive) and -40.4% (inactive)	5.1% (inactive) and 0.7% (inactive)	9.6% (inactive) and -1.3% (inactive)
